Laboratory results as given in PubChem BioAssay (NCI).
Where “and” joins values, the source holds several entries; their conditions need not be identical. Equal entries are not always repeated. About 83,000 compounds went through this panel and 20% of them were active in at least one assay; those are over-represented in the sample as a whole.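 Values shown are percent growth following 48 h exposure of cells in 96-well plates to a single concentration of compound; below 10 was considered active.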 Calls of active or inactive are those of the source. Where a SMILES comes first, the peptide text is derived from it. [ ]: non-standard residue; d: D form. ξ: configuration not given here. ξV = CC(C)C(N)C(=O)O

What follows are molecules tested on NCI/ADR-RES ovarian (assay: NCI-60 one-dose screen, 48 h (100 = growth as untreated, 0 = no growth, -100 = all killed)). Details: 0.0025 µM.
Protocol: Growth inhibition of the NCI/ADR-RES human […] tumor cell line is measured as a screen for anti-cancer activity. Cells are grown in 96 well plates and exposed to the test compound for 48 hours. Compounds are tested at a single concentration, which is 10^-5 M for most compounds. The reported endpoint is percent growth (GI% or GIPRCNT), where numbers from 0 - 100% represent growth inhibition, and numbers from -100% - 0 represent cell death. For example, a value of 40 represents 60% growth inhibition. A value of 0 means no net growth occurred over the course of the experiment. A value of -40 indicates 40% of cells at the beginning of the experiment died by the end of the experiment. A value of -100 means all cells are dead at the end of the experiment.
NCI-60 Human Tumor Cell Lines Screen was performed using the standard one-dose NCI protocol, which is described in more detail at https://dtp.cancer.gov/discovery_development/nci-60/default.htm.
Compounds with GIPRCNT values below 10 were considered active. Activity score was based on GIPRCNT using the following formula: […]
Score is 0 for GIPRCNT values of 100 or above, 50 for GIPRCNT values of 0, and 100 for GIPRCNT values of -100.

SMILES | growth
COc1cccc2c1C(=O)c1c(O)c3c(c(O)c1C2=O)C[C@@](O)(C(=O)CO)C[C@@H]3OC1CC(N)C(O)C(C)O1 (stereo not given in full) | 103% (inactive)

Same assay, conditions: 1 µM

SMILES | growth
COc1cccc2c1C(=O)c1c(O)c3c(c(O)c1C2=O)C[C@@](O)(C(=O)CO)C[C@@H]3OC1CC(N)C(O)C(C)O1 (stereo not given in full) | 104% (inactive)

Same assay, conditions: 2.5 µM

SMILES | growth
COc1cccc2c1C(=O)c1c(O)c3c(c(O)c1C2=O)C[C@@](O)(C(=O)CO)C[C@@H]3OC1CC(N)C(O)C(C)O1 (stereo not given in full) | 99% (inactive)

Same assay, conditions: 10 µM

SMILES | growth
COc1cccc2c1C(=O)c1c(O)c3c(c(O)c1C2=O)C[C@@](O)(C(C)=O)C[C@@H]3OC1CC(N)C(O)C(C)O1 (stereo not given in full) | 23.9% (inactive)
CCCCCCCCCCSC(=N)N | 69.3% (inactive)
C[n+]1c2cc(N)ccc2cc2ccc(N)cc21 | 18.2% (inactive) [middle of 4 runs]
COc1cccc2c1C(=O)c1c(O)c3c(c(O)c1C2=O)C[C@@](O)(C(=O)CO)C[C@@H]3OC1CC(N)C(O)C(C)O1 (stereo not given in full) | 4.94% (active)
Nc1ccc2cc3ccc(N)cc3nc2c1 | 89.1% (inactive) and 12.6% (inactive)
O=[N+]([O-])C1=C(c2ccccc2)SC=C(c2ccccc2)S1 | 78.1% (inactive)
OCC(O)C(O)C(O)C(/C=N/Nc1ccccc1)=N/Nc1ccccc1 (stereo not given) | 79.8% (inactive)
O=C(C(=Cc1ccccc1)C(=O)c1ccccc1)c1ccccc1 | 54.3% (inactive) and 84.3% (inactive)
CC(C)(C)CC(C)(C)c1ccc(OCCO)cc1 | 105% (inactive)
O=C(/C=C/c1ccccn1)c1ccccc1 | 35% (inactive)
CN1CCN(CCCN2c3ccccc3Sc3ccc(C(F)(F)F)cc32)CC1 | 70.8% (inactive)
Nc1c2ccccc2nc2ccccc12 | 7.27% (active) and 43.1% (inactive) and 37% (inactive)
NNc1ccc2ccccc2c1 | 97.1% (inactive) and 101% (inactive)
CCCCCCCCCCCCSC(=NC)NC | 47.4% (inactive) and 69.1% (inactive)
CCO/C=C1\SC(=S)N(c2cccc(O)c2)C1=O | 107% (inactive)
Clc1cc(Cl)c(Cl)nn1 | 107% (inactive)
Oc1ccc(N=Nc2ccccn2)c(O)c1 | 14.7% (inactive)
O=C(Nc1ccc(C(=O)O)c(O)c1)c1ccccc1 | 84.2% (inactive) and 100% (inactive)

SMILES | growth
CCCCCCCCCCCC[N+](C)(C)Cc1ccccc1 | 96.8% (inactive)
O=C1C=C(O)c2ccccc2C1=O.[Ag] | 109% (inactive)
CN(C)C(=S)SC(=S)N(C)C | 104% (inactive) and 101% (inactive)
COc1ccc(CC(=O)c2ccc(O)cc2O)cc1 | 105% (inactive)
OC(CN1CCCC2CCCCC21)c1cc2ccccc2c2ccccc12 (stereo not given) | 17.4% (inactive)
COC(=O)C1C(O)C(C)C(O)C(C)C=C(C)C2=C3C(=C(C)C(=O)c4c(O)c(c(C)c(OC(C)=O)c43)NC(=O)C(C)=C/C=C\C(C)C(O)C(C)C1O)OCO2 (stereo not given) | 121% (inactive)
OCC1OC(n2cnc3c(=S)nc[nH]c32)C(O)C1O (stereo not given) | 102% (inactive) and 46.5% (inactive)
NNc1c2ccccc2nc2ccccc12 | 57.3% (inactive)
Clc1ccc(/C=C/c2ccccn2)c(Cl)c1 | 109% (inactive)
CSC1SCC2C(=O)N(C)C(C(C)C)C(=O)OCC(NC(=O)c3cnc4ccccc4n3)C(=O)NC(C)C(=O)N(C)C1C(=O)N(C)C(C(C)C)C(=O)OCC(NC(=O)c1cnc3ccccc3n1)C(=O)NC(C)C(=O)N2C (stereo not given) | 7.62% (active)
CC1=CC(C)=Nc2ccc(Cl)cc2N1 | 102% (inactive)
CC(C)C(NC(=O)CN)C(=O)O (stereo not given) (H-Gly-[ξV]-OH) | 105% (inactive) and 111% (inactive)
O=C1NC(=O)c2cc([N+](=O)[O-])ccc21 | 113% (inactive)
CCN(CC)c1ccc(NC(C(=O)c2ccccc2)c2ccccc2)cc1 (stereo not given) | 25.4% (inactive)
N=S(c1ccccc1[N+](=O)[O-])c1ccccc1[N+](=O)[O-] | 90.4% (inactive)
CCN1/C(=C/C=C/C=C/c2sc3ccccc3[n+]2CC)Sc2ccccc21 | 55.9% (inactive)
CC(=O)Nc1cc(C)ccc1C | 103% (inactive)
O=c1ccn(C2CC(O)C(COC(c3ccccc3)(c3ccccc3)c3ccccc3)O2)c(=O)[nH]1 (stereo not given) | 85% (inactive)

Same assay, conditions: 100 µM

SMILES | growth
O=c1ccn(C2CC(O)C(COC(c3ccccc3)(c3ccccc3)c3ccccc3)O2)c(=O)[nH]1 (stereo not given) | 44.3% (inactive)
